# Rab9 prom act: activates the Rab9 promoter; Potency, µM (titrated, usually from 9.22 µM), for the others: top-dose activation, negative = inhibition, usual class: activators; 320,000 compounds, 2.8% hits; Huh7 Rab9 promoter-luciferase reporter, luminescence, 24 h; AID 485297; further: % of control where 0% means no effect; nearly all actives have a fitted effect of over 60% in size
#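 Rab9 promoter-driven luciferase in stably transfected Huh7 cells; 1500 cells/well rested 2 h, exposed to compound in DMSO for 24 h at 37 °C, 5% CO2. Luminescence read 10 min after adding luciferase reagent at ambient temperature.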
# ELG1 genotoxic: induces genotoxicity in HEK293T cells with luciferase-tagged ELG1; 330,000 compounds, 1.3% hits; HEK293T ELG1-luciferase reporter, luminescence, 16 h; AID 504466; Potency, µM (highest dose often 46 µM), without a hit: top-dose activity change, positive = activation, most hits filed as activators; further: % of control where 0% means no effect; nearly all actives have a fitted effect of over 60% in size
#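 HEK293T cells expressing luciferase-tagged ELG1 were treated with compound or DMSO for 16 hr at 37°C. Luciferase activity was then read after 30 min with ONE-Glo at room temperature; rising signal flags genetic stress.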
# NPC1 promoter act: activators of NPC1 promoter; AID 485313; 320,000 compounds, 2.4% hits; Huh7 NPC1 promoter luciferase reporter, 24 h; Potency, µM (highest dose often 9.22 µM), for inactives: at the highest dose activation, hits mostly activators; further: % of control where 0% means no effect; nearly all actives have a fitted effect of over 60% in size
#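 Luciferase expression driven by the NPC1 promoter was measured in stably transfected Huh7 cells after a 24 h compound incubation, using a luciferase reagent and a luminescence read.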
# Luc counter: Kinase-Glo luciferase inhibition (counter-screen). Q27757. Kinase-Glo luciferase, ATP luminescence, 8 min. Potency, µM (series often up to 38.3 µM), without a hit: at the top dose activity change, negative = inhibition, usual class: inhibitors. 200,000 compounds, 0.28% hits; further: on the % scale 0 is the no-effect control and ±100 the full control effect; nearly all actives have a fitted effect of over 60% in size
#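 Compound is pinned into ATP-containing buffer (10 uM ATP, imidazole pH 7.2, 7 mM MgCl2). Kinase-Glo luciferase reagent is then added. Light output is recorded following an 8-min room-temperature incubation.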
# FLuc counter: inhibits or activates purified firefly luciferase, miR-21 counter-screen; P08659; purified FLuc, Km substrates, luminescence inhibition; Potency, µM (series often up to 57.5 µM), for inactives: top-dose activity change, negative = inhibition, usual class: inhibitors; 360,000 compounds, 6.9% hits; AID 588342;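 further: plate controls were vehicle for no effect and reference inhibitor for full effect; nearly all actives have a fitted effect of over 55% in size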
# Target sequence (P08659 whole entry, looked up): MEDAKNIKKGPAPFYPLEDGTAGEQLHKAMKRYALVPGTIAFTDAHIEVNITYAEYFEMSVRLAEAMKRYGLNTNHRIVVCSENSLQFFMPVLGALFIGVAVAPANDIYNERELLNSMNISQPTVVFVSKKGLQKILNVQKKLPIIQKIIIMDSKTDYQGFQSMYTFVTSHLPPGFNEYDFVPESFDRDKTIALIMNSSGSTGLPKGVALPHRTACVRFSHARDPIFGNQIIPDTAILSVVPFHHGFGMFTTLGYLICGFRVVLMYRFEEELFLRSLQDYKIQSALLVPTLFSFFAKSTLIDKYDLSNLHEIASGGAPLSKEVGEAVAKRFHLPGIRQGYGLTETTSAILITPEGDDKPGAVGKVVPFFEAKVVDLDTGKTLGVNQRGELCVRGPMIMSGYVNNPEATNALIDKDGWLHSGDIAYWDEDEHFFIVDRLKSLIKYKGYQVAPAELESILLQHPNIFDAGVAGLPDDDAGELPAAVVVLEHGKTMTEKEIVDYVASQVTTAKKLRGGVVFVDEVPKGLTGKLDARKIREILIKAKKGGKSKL
#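 Purified P. pyralis luciferase (10nM final) with 10uM D-luciferin and 10uM ATP (Km levels) in 50mM Tris acetate pH 7.5, 10mM Mg acetate, 0.01% Tween-20, 0.05% BSA; qHTS 6-point titration, ~60 µM downward; luminescence read.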
# SMN2 splice enh: enhancers of SMN2 splice variant expression. HEK293 SMN2-luciferase splicing reporter, luminescence, 30-36 h. Potency, µM (highest dose often 46.1 µM), for inactives: at the highest dose activity change, positive = activation, actives largely listed as activators. 210,000 compounds, 2.8% hits; further: % of control where 0% means no effect; nearly all actives have a fitted effect of over 55% in size
#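 HEK293 cells carry an SMN2 […]–luciferase reporter in which exon 7 inclusion puts luciferase in frame. Cells were plated 10-12 h before compound addition, then incubated 30-36 h at 37C. ONE-Glo luminescence was read; sodium butyrate at 4.5 mM final served as control.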
# The depositor's hits bear a star; u = inconclusive; x = no result shown; [ ] = dose if it differs, or a comment. A selection: hits, their analogues and other compounds. The true share with any hit is near 7.5%. The call rests on the fitted dose curve; in most records, active means well fitted curve in the direction sought with a large enough effect; inconclusive means small, poorly fitted or top-dose-only effect, or another doubt; inactive means no such curve, though single readings can be large; an effect the other way counts as inactive or inconclusive. Potency means the concentration at half of the fitted maximal effect.
SMILES,Rab9 prom act,ELG1 genotoxic,NPC1 promoter act,Luc counter,FLuc counter,SMN2 splice enh
COC(=O)c1cc(-c2ccc(Br)cc2)on1,1%,1%,-1%,1%,8.5µM*,-2%
COc1ccc(NC(=O)CCc2nnc3n(C)c(=O)c4sccc4n23)cc1,x,x,x,x,0%,-13%
COc1cc(/C=N/Nc2nc3ccccc3[nH]c2=O)ccc1O,2%,-3%,9%,-9%,15µM*,u
COc1ccc(C2=CC(=O)CC(C)(C)C2)cc1,17%,7%,1%,x,-22%,x
Cc1ccc(-c2csc(=S)[nH]2)cc1,u,u,3.2µM*,x,u,x
CCN(CC(=O)Nc1ccc(NC(C)=O)cc1)C(=O)CCCOc1ccc(C(C)(C)C)cc1,0%,u,0%,x,15µM*,x
CCOC(=O)c1ccc(NCc2nc3ccccc3n2C)cc1,3.2µM*,27%,3.2µM*,x,u,x
CO[C@@H]1[C@@H]2OP(=O)(O)OC[C@H]2O[C@H]1n1c(Sc2ccc(Cl)cc2)nc2c(N)ncnc21,x,x,x,1%[39.9 µM],x,x
O=C1/C(=C/c2cccc(Cl)c2)CSc2sccc21,-2%,-2%,-1%,x,1%,x
Cc1cccc(C(=O)Nc2cccc(C(=O)N3CCOCC3)c2)c1,14%,17%,18%,16%,u,6%
CCn1c(SCCOc2ccc(Cl)cc2)nnc1-c1cccs1,0%,-13%,-2%,12%,-2%,-23%
O=[N+]([O-])c1cc2c(cc1C=Nc1ccccc1)OCO2,0%,1%,-1%,-4%,-13%,-8%
Cc1ccc(NC(=O)CSc2nnc(-c3ccc([N+](=O)[O-])cc3)o2)c(C)c1,x,x,x,x,-11%,x
O=C(c1cc(-c2ccc(F)cc2)on1)N1CCCC1,0.63µM*,u,0.79µM*,x,2.7µM*,x
CCn1nc(NC(=O)C2CCCO2)c2cc3cc(C)ccc3nc21 (stereo not drawn),u,15%,29%,1%,17µM*,u
CN(C)c1cccc(C(=O)Nc2ccc(N3CCOCC3)cc2)c1,u,u,22%,-10%,21µM*,u
Cc1cccc(C(=O)CC(=O)c2cc(Cl)ccc2O)c1,-2%,-7%,-2%,16%,-12%,-98%
O=C(CN(CCc1ccccc1)Cc1ccccc1)Oc1ccccc1P(=O)(O)O,0%,0%,-3%,x,3%,x
COc1ccccc1NC(=O)COC(=O)c1c(C)nn(-c2ccccc2)c1C,u,14%,u,x,7.6µM*,x
O=[N+]([O-])c1cc(S(=O)(=O)O)cc([N+](=O)[O-])c1NN(c1ccccc1)c1ccccc1,-2%,-3%,-5%,x,5%,x
CCc1ccc(Nc2ncc3c(n2)CC(C)(C)CC3=O)cc1,2.5µM*,u,3.2µM*,x,15µM*,x
O=C(CCc1ccccc1)OCCOC(=O)CCc1ccccc1,0%,5%,1%,x,-6%,x
CCOc1ccc(S(=O)(=O)NCc2cccn2Cc2cccc(C)c2)cc1,x,x,x,x,-16%,x
CCOc1ccc(C(=O)N/N=C/c2cccc3cccnc23)cc1,-20%,3%,-27%,-5%,6.7µM*,-4%
NC(=O)c1sc2nc3c(c(-c4ccc(Cl)cc4)c2c1N)CCCC3,-3%,-34%,-4%,-4%,3%,26%
Cc1ccc(NC(=O)c2ccccc2F)nc1,0.71µM*,1.8µM*,1.1µM*,u,4.8µM*,7.9µM*
COc1ccc(-n2nc3cc(C)c(NC(=S)NC(=O)c4ccccc4C)cc3n2)cc1,16%,u,1%,4%,2.4µM*,9%
COc1ccc(N2CCN(C(=O)Cc3ccc(Cl)cc3)CC2)cc1,15%,-3%,-5%,x,-1%,x
